Our source for the Potency, activity change, negative = inhibition and outcome values is PubChem BioAssay (NCATS).

Assay [1] concerns the target Cytochrome P450 1A2 (Homo sapiens) (UniProt P05177). Briefly: p450-cyp1a2 (AID 410; calls by dose curve; also: potency is read from the fitted curve at half-maximal effect). In a few lines: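 Human CYP1A2 (20nM) demethylated Luciferin-ME at its Km (100uM) in 100mM KPO4. After 10 min compound preincubation, NADPH regeneration ran the reaction 60 min at room temperature. Luciferin was read by luminescence, normalized to 57 uM furafylline.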
Assay [2] deals with Glucocorticoid receptor (Homo sapiens) (UniProt P04150). Description: GR-GFP Redistribution (AID 450;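 active = compounds whose dose series gives a full or clear partial fitted curve of increased nuclear translocation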; also: potency is read from the fitted curve at half-maximal effect). The settings on record: U2OS GR-GFP nuclear translocation, laser cytometry, 2 h.
Assay [3] shares this target. Description: GR-EFC Redistribution (AID 451; calls by dose curve; also: potency is read from the fitted curve at half-maximal effect). The settings on record: CHO-K1 GR-EFC translocation, beta-gal luminescence, 2 h. In short, it runs like this:
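CHO-K1 cells stably expressing nuclear-localized β-gal enzyme acceptor and GR fused C-terminally to the enzyme donor fragment; ligand-driven nuclear translocation restores β-gal by complementation. Compounds titrated up to 46 uM final, 2 h at 37 °C; luminescence read.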

Assay [4] concerns the target Cytochrome P450 3A4 (Homo sapiens) (UniProt P08684). Description: qHTS Assay for Activators of Cytochrome P450 3A4 (AID 885). Also: nearly all actives have a fitted effect of over 65% in size. In short, it runs like this: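 Signal was normalized against complete inhibition by 57 uM ketoconazole. The reaction used 20nM CYP3A4 with 25uM Luciferin-PPXE, 10-min compound preincubation and a 60-min NADPH-supported step at RT.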
A general note: In qHTS, concentration-response curves come from the screen itself.

The test system of assay [5] is Zika virus NS2B-NS3 protease (unlinked complex). Description: Confirmatory screen GU AMC qHTS for Zika virus inhibitors (AID 1347153).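 Also: percent inhibition with 0% = no inhibitor control and 100% = no enzyme control; nearly all actives have a fitted effect of over 70% in size.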 In a few lines: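 Compounds were preincubated 15 min at room temperature with 25 nM noncovalent NS2B-NS3 protease at pH 8.0; AMC substrate added at 10 microM and 15-min fluorescence gain (340/450 nm) converted to percent inhibition, fitted 4-parameter.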

Assay [6] is described as follows: Confirmatory screen NINDS Rhodamine qHTS for Zika virus inhibitors (AID 1347161).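 Also: series mostly up to about 110 µM; plate controls were no-inhibitor control for no effect and no-enzyme control for full effect; nearly all actives have a fitted effect of over 60% in size.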 In short, it runs like this: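 Purified NS2B-NS3 protease with the NS2B hydrophilic domain joined by a flexible linker (25 nM) in 10 mM Tris-HCl pH 8.0, 0.01% Tween 20, preincubated 15 min at RT with compound; Rhodamine110 peptide substrate 1.5 µM; fluorescence change over 15 min; 4-parameter Hill fit.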

A short description of assay [7]: Vero cells viability qHTS for Zika virus inhibitors (AID 1347167). Also: % is scaled to controls: 0 for no effect and ±100 for the full control effect. In short, it runs like this: (§1)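 Counter-screen for cytotoxicity of hits from NS2B-NS3 protease qHTS. Overnight-attached cells (2.5 x 10^5 cells/mL, DMEM/4% FBS) were dosed in titration, incubated 24 to 48 hours, then assayed by CellTiter Glo.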
Assay [8] can be described thus: HepG2 cells viability qHTS for Zika virus inhibitors (AID 1347168). Also: potency is read from the fitted curve at half-maximal effect. In a few lines: as §1
Assay [9] deals with Zika virus NS2B-NS3 protease. Briefly: Primary screen GU AMC qHTS for Zika virus inhibitors (AID 1347154). Also: nearly all actives have a fitted effect of over 70% in size.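 As to activity change, negative = inhibition: 0% = no-inhibitor control and -100% = no-enzyme control.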 In short, it runs like this: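 Unlinked Zika NS2B hydrophilic domain/NS3 protease domain noncovalent complex (25 nM final) in 10 mM Tris-HCl pH 8.0, 0.01% Tween 20, with AMC peptide substrate. Fluorescence (ex 340, em 450 nm) change over 15 min, room temperature; percent inhibition fitted to 4-parameter Hill equation.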

The target of assay [10] is Calcium and integrin-binding protein 1 (Homo sapiens) (UniProt Q99828). Description: Primary qHTS for Identification of Calcium Integrin Binding Protein 1 (CIB1) Competitor (AID 1508620). In short, it runs like this:
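Fluorescence polarization competition: CIB1-GST (1 uM final) preincubated with compound 15 min at room temperature, then FITC-labeled alphaIIb peptide (100 nM final) added for another 15 min. Polarization read at Ex 480/Em 540.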

For assay [11], the target named is Cytochrome P450 3A4 (Homo sapiens) (UniProt P08684). Briefly: Cytochrome P450 family 3 subfamily A member 4 (CYP3A4) small molecule antagonists: luciferase qHTS assay (AID 1645841; active = well fitted curve in the direction sought with a large enough effect in the repeat runs; an effect the other way counts as inactive or inconclusive; also: nearly all actives have a fitted effect of over 45% in size). In a few lines: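 P450-Glo CYP3A4 enzyme with proluciferin substrate was preincubated with DMSO-dissolved compounds for 10 min at room temperature. NADPH regeneration solution started a 1 h reaction. Detection reagent stopped it, and luminescence was read after 20 min.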

The target of assay [12] is Cytochrome P450 2C9 (Homo sapiens) (UniProt P11712). Description: Cytochrome P450 family 2 subfamily C member 9 (CYP2C9) small molecule antagonists: luciferase qHTS assay (AID 1645842; active = well fitted curve in the direction sought with a large enough effect in the repeat runs; an effect the other way counts as inactive or inconclusive; also: nearly all actives have a fitted effect of over 55% in size). In short, it runs like this:
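Luminescence, after 20 min with luciferin detection reagent, reflected CYP2C9 turnover during a 1 h NADPH-driven reaction at 37C. Enzyme-substrate mix contained 0.4% bovine serum albumin and was preincubated with compound 10 min at room temperature.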

The nature of assay [13]: Primary qHTS for inhibitors of nuclear receptor binding SET domain protein 2 (NSD2) in an isogenic RCH-ACV NSD2 p.E1099K mutant (9B) (AID 1645876). Also: % is scaled to controls: 0 for no effect and ±100 for the full control effect; nearly all actives have a fitted effect of over 70% in size.
Assay [14] can be described thus: Primary qHTS for inhibitors of nuclear receptor binding SET domain protein 2 (NSD2) in an RCH-ACV wild type WT cells (2C) (AID 1645877). Also: nearly all actives have a fitted effect of over 70% in size.
The target of assay [15] is Glutathione peroxidase 1 (Homo sapiens) (UniProt P07203). Description: Primary qHTS Assay for Inhibitors of Recombinant Selenoprotein Glutathione Peroxidase 1 (GPX1) (AID 1845191). Also: % is scaled to controls: 0 for no effect and ±100 for the full control effect; nearly all actives have a fitted effect of over 65% in size. In short, it runs like this: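 Recombinant GPX1 (10 nM final) was preincubated with compound for 30 min at room temperature, then reacted with 1 mM GSH, 0.5 mM CHP, 0.5 mM NADPH and 100 nM glutathione reductase; NADPH fluorescence (340/450 nm) was read at 0 and 15 min.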

In assay [16] the target is Phospholipid hydroperoxide glutathione peroxidase GPX4 (Homo sapiens) (UniProt P36969). Description: Primary qHTS Assay for Inhibitors of Recombinant Selenoprotein Glutathione Peroxidase 4 (GPX4) (AID 1845192). Also: nearly all actives have a fitted effect of over 65% in size. The settings on record: outcome: dose series up to 50 µM unless noted. In a few lines: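 GR-coupled readout: 100 nM GR, 1 mM GSH, 0.5 mM NADPH; NADPH fluorescence (ex 340/em 450 nm) read at t=0 and after 15 min RT. GPX4 200 nM, preincubated 30 min with compound; substrate 0.5 mM CHP.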

A number with no mark means an inactive call. Records with an inconclusive call do not appear. The source made the active and inactive calls. Unless noted, calls follow the shape of the dose curve; as a rule, active = well fitted curve in the direction sought with a large enough effect; inconclusive = small, poorly fitted or top-dose-only effect, or another doubt; inactive = no such curve, though single readings can be large; an effect the other way counts as inactive or inconclusive.

Chain of Glucocorticoid receptor (Homo sapiens) (P04150 whole entry, looked up): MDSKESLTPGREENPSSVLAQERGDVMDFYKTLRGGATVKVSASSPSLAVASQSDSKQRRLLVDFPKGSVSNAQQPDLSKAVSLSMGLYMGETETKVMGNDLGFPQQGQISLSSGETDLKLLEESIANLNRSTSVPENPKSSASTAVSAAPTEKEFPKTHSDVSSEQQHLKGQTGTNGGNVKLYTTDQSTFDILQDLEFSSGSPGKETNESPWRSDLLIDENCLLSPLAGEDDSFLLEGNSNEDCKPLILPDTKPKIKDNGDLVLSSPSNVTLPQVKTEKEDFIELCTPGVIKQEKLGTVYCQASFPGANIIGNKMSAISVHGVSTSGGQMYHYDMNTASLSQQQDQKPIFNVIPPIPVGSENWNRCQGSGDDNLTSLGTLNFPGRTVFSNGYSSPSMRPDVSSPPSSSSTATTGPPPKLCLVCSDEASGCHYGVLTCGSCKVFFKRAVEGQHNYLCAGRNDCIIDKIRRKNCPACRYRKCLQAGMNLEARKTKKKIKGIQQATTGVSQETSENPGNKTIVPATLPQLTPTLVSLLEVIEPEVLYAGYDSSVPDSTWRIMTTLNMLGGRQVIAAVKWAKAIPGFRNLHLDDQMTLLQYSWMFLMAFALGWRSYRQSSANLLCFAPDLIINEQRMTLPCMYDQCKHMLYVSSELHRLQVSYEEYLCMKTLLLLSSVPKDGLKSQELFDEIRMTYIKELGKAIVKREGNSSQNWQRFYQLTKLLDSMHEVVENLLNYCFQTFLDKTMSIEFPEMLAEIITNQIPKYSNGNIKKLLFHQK
Chain of Cytochrome P450 3A4 (Homo sapiens) (P08684 whole entry, looked up): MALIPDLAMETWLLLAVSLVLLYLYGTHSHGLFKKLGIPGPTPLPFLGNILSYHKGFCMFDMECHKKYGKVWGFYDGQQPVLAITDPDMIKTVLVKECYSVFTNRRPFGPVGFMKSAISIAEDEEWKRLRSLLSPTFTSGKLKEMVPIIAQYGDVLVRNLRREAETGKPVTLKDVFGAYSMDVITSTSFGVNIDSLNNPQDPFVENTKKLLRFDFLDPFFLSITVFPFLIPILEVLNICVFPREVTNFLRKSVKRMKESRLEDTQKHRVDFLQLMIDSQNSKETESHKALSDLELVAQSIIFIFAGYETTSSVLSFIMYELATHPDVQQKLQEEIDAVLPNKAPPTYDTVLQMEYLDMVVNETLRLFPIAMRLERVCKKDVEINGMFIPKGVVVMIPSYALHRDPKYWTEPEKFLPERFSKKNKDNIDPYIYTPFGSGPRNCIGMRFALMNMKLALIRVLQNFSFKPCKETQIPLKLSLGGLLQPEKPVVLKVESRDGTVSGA
Chain of Cytochrome P450 1A2 (Homo sapiens) (P05177 whole entry, looked up): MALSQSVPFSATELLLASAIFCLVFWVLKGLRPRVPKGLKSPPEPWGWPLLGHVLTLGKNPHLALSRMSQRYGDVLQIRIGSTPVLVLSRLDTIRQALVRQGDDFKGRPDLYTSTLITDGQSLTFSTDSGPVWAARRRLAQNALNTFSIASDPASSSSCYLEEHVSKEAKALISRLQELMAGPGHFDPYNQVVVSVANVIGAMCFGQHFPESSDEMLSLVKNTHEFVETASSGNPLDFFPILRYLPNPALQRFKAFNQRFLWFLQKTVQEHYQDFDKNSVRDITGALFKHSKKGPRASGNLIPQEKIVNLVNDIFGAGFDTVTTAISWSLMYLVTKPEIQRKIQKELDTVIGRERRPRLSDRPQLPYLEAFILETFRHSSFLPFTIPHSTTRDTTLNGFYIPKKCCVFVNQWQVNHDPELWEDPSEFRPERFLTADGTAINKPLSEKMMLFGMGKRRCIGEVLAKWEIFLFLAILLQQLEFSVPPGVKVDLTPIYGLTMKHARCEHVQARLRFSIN
Chain of Calcium and integrin-binding protein 1 (Homo sapiens) (Q99828 whole entry, looked up): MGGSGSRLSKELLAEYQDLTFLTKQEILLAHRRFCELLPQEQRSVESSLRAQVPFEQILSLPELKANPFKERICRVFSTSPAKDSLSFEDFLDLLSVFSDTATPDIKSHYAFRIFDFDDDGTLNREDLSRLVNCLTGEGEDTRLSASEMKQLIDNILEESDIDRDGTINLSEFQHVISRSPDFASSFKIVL
Chain of Phospholipid hydroperoxide glutathione peroxidase GPX4 (Homo sapiens) (P36969 whole entry, looked up): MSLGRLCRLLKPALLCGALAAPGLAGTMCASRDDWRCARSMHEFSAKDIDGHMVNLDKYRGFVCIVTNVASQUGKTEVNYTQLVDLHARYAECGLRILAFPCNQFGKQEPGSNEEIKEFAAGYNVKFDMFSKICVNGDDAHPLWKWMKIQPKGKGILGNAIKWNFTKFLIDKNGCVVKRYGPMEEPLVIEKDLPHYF
Chain of Glutathione peroxidase 1 (Homo sapiens) (P07203 whole entry, looked up): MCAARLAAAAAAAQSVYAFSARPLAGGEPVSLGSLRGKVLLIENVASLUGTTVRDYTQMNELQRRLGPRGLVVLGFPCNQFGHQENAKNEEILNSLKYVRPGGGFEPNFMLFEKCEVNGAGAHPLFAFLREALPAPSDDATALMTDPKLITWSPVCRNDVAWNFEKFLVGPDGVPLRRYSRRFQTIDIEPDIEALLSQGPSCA
Chain of Cytochrome P450 2C9 (Homo sapiens) (P11712 whole entry, looked up): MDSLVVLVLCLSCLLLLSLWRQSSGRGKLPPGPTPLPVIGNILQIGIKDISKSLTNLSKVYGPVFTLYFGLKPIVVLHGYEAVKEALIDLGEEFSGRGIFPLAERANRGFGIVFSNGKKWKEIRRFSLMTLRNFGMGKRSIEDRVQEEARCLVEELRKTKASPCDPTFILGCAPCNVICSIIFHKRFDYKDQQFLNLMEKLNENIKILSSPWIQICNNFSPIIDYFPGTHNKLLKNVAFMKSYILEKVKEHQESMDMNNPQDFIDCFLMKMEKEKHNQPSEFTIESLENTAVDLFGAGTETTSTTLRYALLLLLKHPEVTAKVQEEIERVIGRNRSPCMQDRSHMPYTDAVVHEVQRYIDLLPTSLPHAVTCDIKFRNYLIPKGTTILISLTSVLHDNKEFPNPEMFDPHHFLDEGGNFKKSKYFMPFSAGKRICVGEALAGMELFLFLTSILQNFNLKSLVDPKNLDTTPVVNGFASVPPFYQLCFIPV

For `Cc1c(-c2ccc(O)cc2)nn(-c2ccc(O)cc2)c1-c1ccc(OCCN2CCCCC2)cc1`, the Potency in [1] is 12.6 µM (active); in [2] it was over 46 µM; in assay [3], over 46 µM; in assay [8], 29.4 µM (active). The Potency result in [4], in [5], in [6] and in assay [7] was “inactive” in each case.

In the case of `CC/C=C\C/C=C\C/C=C\CCCCCCCCCCCC(=O)O`, the activity change, negative = inhibition in [9] was -2.15% [at 6.83 µM].

Consider `O=C1C(Nc2ccccc2)=CC(=O)c2ncccc21`, for which the Potency entry in assay [9] was “inactive”.

For `CCCCN=C(N)NC(=N)N`, the molecule was called inactive in assay [9], in assay [10], in assay [11] and in assay [12]. The Potency entry in assay [13], in [14] and in [15] was “inactive” in each case. Also, the outcome in assay [16] was “inactive [setting not given]”.
